In this assay the target is KSHV LANA C-terminal domain (residues 932-1162) binding to LBS DNA (UniProt O40947). Briefly: inhibitors of C-LANA binding to LBS DNA, dose response, biochemical, fluorescence polarization, cherry-picked samples (AID 504725). On the technique in general: Polarisation of emitted light reports the rotation of a fluorescent probe.

Entries with a potency or affinity are not part of this list. The source made the active and inactive calls. The rule behind the calls is not given here.

Take `O=C(NC1CCCCC1)c1cc([N+](=O)[O-])ccc1N1CCOCC1`: the result was inactive.

`CCN(CC)S(=O)(=O)N1CCN(S(=O)(=O)N2CCOCC2)CC1`: the call was inactive. The value for `COC(=O)c1ccc(Oc2nc(Nc3ccc(F)cc3)nc(N3CCCC3)n2)cc1` was “inactive”; that for `CN(C)c1ccc(/C=C/C(=O)c2ccc(O)cc2)cc1[N+](=O)[O-]` was “inactive”. The value for `CCSc1nnc(Cc2cc(=O)[nH]c(=O)[nH]2)n1-c1ccc(F)cc1` was “inactive”; that for `COc1ccc(S(=O)(=O)N2CCC(C(=O)N3CCCCC3)CC2)cc1` was “inactive”.

For the compound `CCN(CC(=O)Nc1c(F)cccc1F)C(=O)CCCc1cccs1`, the result was inactive. The value for `CCOc1ccc(Nc2ccc(N)c(S(=O)(=O)O)c2)cc1` was “inactive”; that for `CCOC(=O)c1ccccc1Nc1cc(C)nc2nc(C)nn12` was “inactive”. The result for `Cc1ccc(-c2nnc(-c3ccc(NC(=O)c4ccco4)cc3)o2)cc1` reads “inactive”; that for `Cc1c(C#N)c(=O)c(-[n+]2ccccc2)c([S-])n1-c1ccc(Cl)cc1`, “inactive”; that for `Cc1cc(NC(=O)CCC(=O)N(CCC(C)C)C(C(=O)NC2CCCC2)c2cccnc2)no1` (configuration not stated), “inactive”. The result for `CCc1ccc(C2CC(c3cccc(Cl)c3)n3nc(N)nc3N2)cc1` (configuration not stated) reads “inactive”; that for `COc1ccc(NS(=O)(=O)c2ccc(C)c(C(=O)N(C)Cc3ccc(OC)cc3OC)c2)cc1`, “inactive”; that for `CN(C)C(=O)c1ccc(NC(=O)COC(=O)C2(c3ccccc3)CCCC2)cc1`, “inactive”. `COc1cccc(NC(=O)CN(C)C(=O)c2cc3ccccc3cc2OC)c1`: the call was inactive. The value for `C=CCOC(=O)C1=C[C@H](c2csc3ccccc23)C[C@H](OCc2ccc(CO)cc2)O1` was “inactive”.

Values taken from PubChem BioAssay AID504725 (Broad Institute, 2011).
